About 83,000 compounds went through this panel and 20% of them were active in at least one assay; those are over-represented in the sample as a whole.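 Cells were grown in 96-well plates and exposed to the test compound at a single concentration for 48 hours; results are reported as percent growth, with values below 10 considered active.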 Calls of active or inactive are those of the source.

The test system of this test is NCI-H23 lung. The test is described as follows: NCI-60 one-dose screen, 48 h (100 = growth as untreated, 0 = no growth, -100 = all killed). Conditions: 10 µM unless noted. Here is the method: Growth inhibition of the NCI-H23 human Non-Small Cell Lung tumor cell line is measured as a screen for anti-cancer activity. Cells are grown in 96 well plates and exposed to the test compound for 48 hours. Compounds are tested at a single concentration, which is 10^-5 M for most compounds. The reported endpoint is percent growth (GI% or GIPRCNT), where numbers from 0 - 100% represent growth inhibition, and numbers from -100% - 0 represent cell death. For example, a value of 40 represents 60% growth inhibition. A value of 0 means no net growth occurred over the course of the experiment. A value of -40 indicates 40% of cells at the beginning of the experiment died by the end of the experiment. A value of -100 means all cells are dead at the end of the experiment.
NCI-60 Human Tumor Cell Lines Screen was performed using the standard one-dose NCI protocol, which is described in more detail at https://dtp.cancer.gov/discovery_development/nci-60/default.htm.
Compounds with GIPRCNT values below 10 were considered active. Activity score was based on GIPRCNT using the following formula: […]
Score is 0 for GIPRCNT values of 100 or above, 50 for GIPRCNT values of 0, and 100 for GIPRCNT values of -100.
Regarding `COc1cc([C@H](C)c2ccc3ccccc3c2)cc(OC)c1OC`, the growth is 30.1% (inactive). In the case of `C=C(C)[C@@H]1CC[C@]2(C(=O)OCCCC[P+](c3ccccc3)(c3ccccc3)c3ccccc3)CC[C@]3(C)[C@H](CC[C@@H]4[C@@]5(C)CC[C@H](OC(=O)C(Cl)Cl)C(C)(C)[C@@H]5CC[C@]43C)[C@@H]12` it was -16.5% (active); in that of `O=C(Nc1ccc(S(=O)(=O)NC2CCCCCC2)cc1)C(c1ccccc1)S(=O)(=O)c1ccc(F)cc1` (stereo not given), 9.28% (active). As to `O=C(CCc1nnco1)c1nc2ccc([N+](=O)[O-])cc2[nH]1`, the growth is 86.3% (inactive). In the case of `COc1ccc([C@H]2[C@@H](F)C(=O)N2c2cc(OC)c(OC)c(OC)c2)cc1F` it was 21.3% (inactive). For `Clc1ccc2c(NCCCNC3CCCCC3)ccnc2c1` the value was 112% (inactive); for `N#Cc1c(-c2ccc(F)cc2)nc(N/N=C/c2cccc(O)c2)nc1N1CCOCC1`, 99.9% (inactive); for `O=C(Nc1nc2ccc(C(F)(F)F)cc2s1)c1cc(Cl)ccc1O`, -12% (active). In the case of `COC(=O)/C=C/c1cc(OC(C)=O)c2c(c1)C(C(=O)OC)C(c1ccc(OC(C)=O)c(OC(C)=O)c1)O2` (stereo not given) it was 21.3% (inactive). For the compound `Cc1[nH]c2ncnc(Oc3ccc(NC(=O)Nc4ccc(Cl)c(C(F)(F)F)c4)cc3)c2c1C`, the growth was 56.7% (inactive). For `COc1ccc(NC(=O)Nc2ccc(Nc3nc(C)cc(Nc4ccc(C)cc4)n3)cc2)cc1` the value was -57.2% (active); for `Nc1c(C(=O)Nc2cccc3ccccc23)sc2nc3c(cc12)COCC3`, 63.1% (inactive); for `C=CCn1c(SCC(=O)Nc2ccc(C(=O)/C=C/c3ccc(Cl)cc3)cc2)nnc1-c1cc(OC)c(OC)c(OC)c1`, 92.9% (inactive).

On to `CCOC(=O)c1c(C(F)(F)F)n([O-])c2ccc(Cl)cc2[n+]1=O`, for which the growth was 14.8% (inactive). `Nc1cc(N)nc(SCC(=O)O)n1`: the growth is 102% (inactive). In the case of `CCOC(=O)c1c(C)nc2c(c1N)/C(=C/c1ccc[nH]1)C(=O)N2Cc1ccc(C(F)(F)F)cc1` it was 51.8% (inactive). In the case of `O=C1NC(SCc2ccc(F)cc2)=N/C1=C/c1cccc(OCc2ccc(Cl)cc2)c1` it was 57.6% (inactive). In the case of `O=C(C[n+]1cccc2cc(Cl)ccc21)c1ccc2c(c1)CCCC2` it was 8.05% (active); in that of `COc1ccc2nc(-c3ccc(OC)c(OC)c3)cc(-c3nnc(SCC(=O)Nc4ccc(C(C)=O)cc4)o3)c2c1`, 104% (inactive).

In the case of `CCOC(=O)NCCc1nc2c([nH]1)c(=O)n(C)c(=O)n2C`, the growth is 93.7% (inactive). In the case of `CNCc1cccc2c1OCCOCCOCCN(CCN1CCOCC1)S(=O)(=O)c1ccc(cc1)-c1cnc(N)c(n1)C(=O)N2` it was 42.3% (inactive). In the case of `COC(=O)/C=C1\SC(=Nc2cccc(Cl)c2)N(CCc2c[nH]c3ccccc23)C1=O` it was 69.9% (inactive). For `CCCCn1c(=O)c(/C=C/C(=O)/C=C/c2ccc(OC)cc2)cc2cc(Cl)ccc21` the value was 48.6% (inactive); for `COc1cc(C2CC(c3ccc(Nc4nc(NCCO)nc(NCCO)n4)cc3)=NN2c2cc(Cl)cc(Cl)c2)cc(OC)c1OC` (stereo not given), 4.73% (active). Turning to `O=C(Nc1cc(Br)ccn1)c1cc2cc(Nc3nc(-c4ccccc4)nc4ccccc34)ccc2oc1=O`, the growth is 98.6% (inactive). For `Oc1ccc(CNNc2ccnc3c(O)cccc23)c2cccnc12` the value was 31.6% (inactive); for `C=C(C)[C@@H]1CCC=C2CC[C@]3(C)[C@H](CC[C@@H]4[C@@]5(C)CCCNC(C)(C)[C@@H]5CC[C@]43C)[C@H]21`, 66.5% (inactive). In the case of `CC1=C/C(=N\N=C2/C=C(C)CC(C)(C)C2)CC(C)(C)C1` it was 102% (inactive); in that of `CSc1nc(-c2cccs2)c2c(N)[nH]nc2n1`, 93.1% (inactive); in that of `C#CCN(CCCOc1ccc(Cl)cc1Cl)CCCSC(=O)CCCCCN1/C(=C\C=C2/CCCC(/C=C/C3=[N+](CCCCCC(=O)[O-])c4ccccc4C3(C)C)=C2Cl)C(C)(C)c2ccccc21`, 45.3% (inactive). In the case of `O=C1Nc2ccc(Cl)cc2/C1=N/c1nc(-c2ccc(Cl)cc2)cs1`, the growth is 7.9% (active).

In the case of `CCOC(=O)c1c(C)nc2c(c1N)/C(=C/c1cccs1)C(=O)N2Cc1ccccc1`, the growth was 74.5% (inactive).

Regarding `O=C(/C(=C\c1c(-c2ccccc2)[nH]c2ccccc12)S(=O)(=O)c1ccccc1)c1ccccc1`, the growth is 47.9% (inactive).

With `COc1cc(/C=C/C(=O)c2ccc(NC(=O)CSc3nnc(-c4cc(OC)c(OC)c(OC)c4)n3-c3ccccc3)cc2)cc(OC)c1OC`, the growth is -3.58% (active).

In the case of `O=c1[nH]c2ccccc2cc1-c1nc2ccc(Cl)cc2[nH]1`, the growth was 53.5% (inactive). For `COc1ccc(-c2cs/c(=N\N=C\c3ccc(O)cc3O)n2/N=C/c2ccc(O)cc2O)cc1` the value was -28.5% (active).

Consider `COc1cc(C(=O)Nc2cc(OC)c3ccn(C)c3c2)cc2c1C[C@]1(C)CC[C@@H](O)C(C)(C)[C@H]1O2`, for which the growth was 30.3% (inactive). As to `Cc1cccc(C)c1Nc1nnc(-c2ccc(F)cc2)o1`, the growth was 92.4% (inactive).

Take `CCC[S@](=O)c1ccc2nc(NC(=O)OC)[nH]c2c1`: the growth is 98.2% (inactive).

Take `Nc1c(C(=O)Nc2ccccn2)sc2nc3c(cc12)CCCCC3`: the growth is 29.9% (inactive).

Source of the values: PubChem BioAssay (NCI).
